Drawing on PubChem BioAssay, this text covers log fold change Tl+ flux for 13 compounds.

Common to all, as to test: BK channel mutant inhibitors and activators – cell-based, U2OS BacMam, thallium flux, beta subunits, selectivity assay, profiling panel (AID 1259406);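 also: initial slope of Thallos dye fluorescence rise after thallium is added; log ratio against the mean of 0.3% DMSO vehicle wells on the same plate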
For one experiment, the system named is F380Y. To be noted: U2OS BacMam BK variants, at 30 µM.
Another experiment relates to F380Y/beta1. To be noted: U2OS BacMam BK variants, at 30 µM.
In a further experiment the test system is F380Y/beta2Delta. To be noted: U2OS BacMam BK variants, at 30 µM.
A further experiment relates to F380Y/beta4. The settings on record: U2OS BacMam BK variants, at 30 µM.
For experiment [1], the target named is Calcium-activated potassium channel subunit alpha-1 (Homo sapiens) + Leucine-rich repeat-containing protein 26 (Homo sapiens) (UniProt Q12791+Q2I0M4). To be noted: U2OS BacMam BK variants, F380Y/Slo1WT/gamma1, at 30 µM.
The subject of a further experiment is R275C. The settings on record: U2OS BacMam BK variants, at 30 µM.
The next experiment concerns R275C/beta1. To be noted: U2OS BacMam BK variants, at 30 µM.
The test system of a further experiment is R275C/beta2Delta. To be noted: U2OS BacMam BK variants, at 30 µM.
In the next experiment the test system is R275C/beta4. To be noted: U2OS BacMam BK variants, at 30 µM.
Another experiment relates to R275C/Slo1WT/beta2. To be noted: U2OS BacMam BK variants, at 30 µM.

A number with no mark means an inactive call. Calls of active or inactive are those of the source.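 The calls were made as follows: active = thallium flux through the channel raised or lowered by more than 3 SD from vehicle-only wells, actives on both sides; inactive = the rest.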

Sequence of Calcium-activated potassium channel subunit alpha-1 (Homo sapiens) + Leucine-rich repeat-containing protein 26 (Homo sapiens) (Q2I0M4 whole entry, looked up, one chain of several): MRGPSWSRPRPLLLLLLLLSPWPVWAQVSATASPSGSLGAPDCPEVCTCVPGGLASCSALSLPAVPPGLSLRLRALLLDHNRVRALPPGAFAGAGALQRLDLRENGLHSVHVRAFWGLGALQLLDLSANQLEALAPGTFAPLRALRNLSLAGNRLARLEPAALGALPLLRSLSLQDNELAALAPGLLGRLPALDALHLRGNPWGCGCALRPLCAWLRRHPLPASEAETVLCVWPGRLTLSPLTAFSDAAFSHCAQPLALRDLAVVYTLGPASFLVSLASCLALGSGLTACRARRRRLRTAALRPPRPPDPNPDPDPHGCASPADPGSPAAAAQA

With `Cc1cccc(N=Cc2cc(Cl)cc(Cl)c2O)c1C`, the log fold change Tl+ flux in the experiment with F380Y is 0.049; with F380Y/beta1, 0.0694; in the experiment with F380Y/beta2Delta, 0.0737; in the experiment on F380Y/beta4 it was 0.0885; in experiment [1] it was 0.078; in the experiment on R275C, 0.0221. Moreover, the log fold change Tl+ flux with R275C/beta1 was 0.0155; in the experiment on R275C/beta2Delta, 0.0671; in the experiment on R275C/beta4, 0.00158; with R275C/Slo1WT/beta2, -0.00626.
As to `O=C(NC(=O)N1CCCCC1)c1cc(Br)cc(Br)c1`, the log fold change Tl+ flux in the experiment on F380Y was -0.337 (active); in the experiment with F380Y/beta1, -0.109 (active); in the experiment on F380Y/beta2Delta, -0.277 (active); in the experiment with F380Y/beta4 it was -0.0283; in experiment [1] it was -0.127 (active); in the experiment with R275C, -0.145 (active). Moreover, the log fold change Tl+ flux in the experiment with R275C/beta1 was -0.0155; with R275C/beta2Delta, -0.0701; in the experiment on R275C/beta4, -0.0253; in the experiment with R275C/Slo1WT/beta2 it was -0.0054.
`CCOC(=O)c1cnn(C(=O)c2ccc(-n3c(C)ccc3C)cc2)c1N`: the log fold change Tl+ flux is -0.0269 in the experiment with F380Y; -0.0106 in the experiment with F380Y/beta1; -0.0157 with F380Y/beta2Delta; -0.067 with F380Y/beta4; 0.00537 in experiment [1]; -0.0135 in the experiment on R275C. Moreover, the log fold change Tl+ flux is -0.0219 with R275C/beta1, 0.0233 with R275C/beta2Delta, -0.00435 in the experiment with R275C/beta4 and 0.0525 in the experiment on R275C/Slo1WT/beta2.
As for `O=C(O)c1cccc(CSc2cccs2)c1`, the log fold change Tl+ flux with F380Y was 0.0692; in the experiment with F380Y/beta1 it was 0.0279; in the experiment on F380Y/beta2Delta, 0.0398; with F380Y/beta4, 0.000664; in experiment [1] it was 0.0207; in the experiment on R275C, 0.0115. Further, the log fold change Tl+ flux in the experiment on R275C/beta1 was 0.0346; with R275C/beta2Delta, 0.018; in the experiment with R275C/beta4 it was 0.0269; with R275C/Slo1WT/beta2 it was 0.0372.
For `COC(=O)C=C1NCC(O)CNC1=O` (stereo not given), the log fold change Tl+ flux in the experiment on F380Y was -0.00633; with F380Y/beta1, -0.0361; with F380Y/beta2Delta, 0.00999; in the experiment on F380Y/beta4, -0.025; in experiment [1], -0.0336; in the experiment with R275C, 0.0119. The log fold change Tl+ flux in the experiment on R275C/beta1 is -0.0456; with R275C/beta2Delta, 0.0117; with R275C/beta4, -2.9e-05; in the experiment with R275C/Slo1WT/beta2, 0.0313.
Turning to `Cc1cc(C(=O)ON=C(N)c2ccc([N+](=O)[O-])o2)no1`, the log fold change Tl+ flux in the experiment on F380Y was 0.0152; with F380Y/beta1 it was 0.0208; with F380Y/beta2Delta, 0.0122; in the experiment on F380Y/beta4, 0.0216; in [1] it was 0.00414; in the experiment with R275C it was -0.00373. Further, the log fold change Tl+ flux is 0.00585 in the experiment with R275C/beta1, -0.00874 with R275C/beta2Delta, 0.0176 with R275C/beta4 and -0.0342 with R275C/Slo1WT/beta2.
As to `Cc1nnc(-c2ccccn2)[nH]c1=O`, the log fold change Tl+ flux with F380Y was -0.0188; with F380Y/beta1 it was -0.0365; in the experiment on F380Y/beta2Delta, -0.0191; in the experiment with F380Y/beta4, -0.0613; in experiment [1] it was 0.0158; with R275C it was 0.0139. Further, the log fold change Tl+ flux was -0.0558 in the experiment on R275C/beta1, 0.00421 in the experiment with R275C/beta2Delta, -0.00382 in the experiment on R275C/beta4 and 0.0227 in the experiment on R275C/Slo1WT/beta2.
Regarding `OC(Cc1ccccc1)(c1ccccc1)c1ccccc1N=Cc1ccc2c(c1)OCO2` (stereo not given), the log fold change Tl+ flux was 0.00821 in the experiment with F380Y; 0.0126 with F380Y/beta1; -0.0347 in the experiment on F380Y/beta2Delta; -0.0765 with F380Y/beta4; -0.0874 in [1]; -0.0385 in the experiment with R275C. In addition, the log fold change Tl+ flux in the experiment on R275C/beta1 is -0.0387; with R275C/beta2Delta, -0.0661; in the experiment on R275C/beta4 it was -0.00775; with R275C/Slo1WT/beta2 it was -0.0302.
In the case of `O=C(Nc1ccc(OC(F)(F)F)cc1)Nc1cc(C(F)(F)F)ccc1N1CCOCC1`, the log fold change Tl+ flux is 0.0283 with F380Y; -0.00979 in the experiment with F380Y/beta1; 0.0491 with F380Y/beta2Delta; -0.00808 in the experiment with F380Y/beta4; 0.0378 in experiment [1]; 0.022 in the experiment on R275C. The log fold change Tl+ flux with R275C/beta1 was 0.0354; in the experiment on R275C/beta2Delta, -0.0143; in the experiment on R275C/beta4 it was -0.0232; in the experiment with R275C/Slo1WT/beta2, -0.0238.
Turning to `CC(C)(C)c1ccc(Oc2ccc(NC(=O)Nc3cccs3)cn2)cc1`, the log fold change Tl+ flux is -0.105 (active) in the experiment on F380Y; 0.131 (active) in the experiment with F380Y/beta1; -0.0118 with F380Y/beta2Delta; 0.0598 in the experiment with F380Y/beta4; 0.0627 in [1]; 0.0691 with R275C. In addition, the log fold change Tl+ flux with R275C/beta1 is 0.0982; with R275C/beta2Delta, 0.0026; with R275C/beta4 it was 0.026; with R275C/Slo1WT/beta2, -0.00521.
`Cc1cc(S(=O)(=O)c2ccc(Cl)cc2)sc1C(=O)NCC(O)c1ccccc1` (stereo not given): the log fold change Tl+ flux in the experiment on F380Y is 0.0511; with F380Y/beta1, 0.0134; in the experiment on F380Y/beta2Delta, 0.000794; with F380Y/beta4 it was 0.0168; in experiment [1], -0.0326; with R275C it was -0.0286. In addition, the log fold change Tl+ flux is 0.095 in the experiment with R275C/beta1, 0.0132 in the experiment on R275C/beta2Delta, 0.0561 with R275C/beta4 and -0.00987 in the experiment with R275C/Slo1WT/beta2.
Regarding `CC(=NO)c1ccc2c(c1)C(C)(C)CCC2(C)C`, the log fold change Tl+ flux with F380Y was -0.246 (active); in the experiment on F380Y/beta1, -0.197 (active); in the experiment on F380Y/beta2Delta, -0.444 (active); in the experiment on F380Y/beta4 it was -0.152 (active); in experiment [1], -0.146 (active); with R275C, -0.00509. The log fold change Tl+ flux was 0.0184 in the experiment with R275C/beta1, -0.00725 in the experiment on R275C/beta2Delta, -0.0253 in the experiment with R275C/beta4 and -0.0443 in the experiment with R275C/Slo1WT/beta2.
For the compound `CCOC(=O)CSc1nnc(OCC)n1-c1ccccc1`, the log fold change Tl+ flux is -0.0276 in the experiment on F380Y; -0.00436 with F380Y/beta1; 0.0123 in the experiment on F380Y/beta2Delta; -0.00338 with F380Y/beta4; 0.0529 in experiment [1]; -0.0234 in the experiment with R275C. The log fold change Tl+ flux in the experiment on R275C/beta1 was 0.0181; with R275C/beta2Delta it was -0.0101; in the experiment with R275C/beta4, -0.0109; in the experiment on R275C/Slo1WT/beta2, 0.0084.
